# Experimental data reported in PubChem BioAssay AID1159580 (chemical genetic matrix, 2015).
# In all, about 5,500 compounds went through this assay and about 2,000 (36%) were called active. Not shown: some 18% with an inconclusive outcome. This is one part of the list. Values without a mark were called inactive. No stated cut-off is given here; in the data, active means normalized growth mostly below about 0.91 (no sharp cut-off); inconclusive means no clear call, values can overlap the other calls; inactive means mostly above about 0.92.
# Assay: chemical genetic growth profiling, strain panel (AID 1159580);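 further: tested at 20 µM; growth read once vehicle control cultures reached saturation at 30 °C; 1 = growth at the plate median or of vehicle wells; lower values mean less growth of the strain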
# Details: growth OD
smiles,measurement,setting,value
c1cc2c(cc1[C@H]1OC[C@H]3[C@@H]1CO[C@H]3c1ccc3c(c1)OCO3)OCO2,normalized growth,"S. cerevisiae deletion strains, locus YJR075W, strain HOC1, hits give low values",0.914
same,normalized growth,"S. cerevisiae deletion strains, locus YKL009W, strain mrt4, hits give low values",0.922
same,normalized growth,"S. cerevisiae deletion strains, locus YKL068W, hits give low values",0.929 (active)
same,normalized growth,"S. cerevisiae deletion strains, locus YKL085W, strain MDH1 (second series), hits give low values",0.915 (active)
same,normalized growth,"S. cerevisiae deletion strains, locus YKL085W, strain MDH1, hits give low values",0.915 (active)
same,normalized growth,"S. cerevisiae deletion strains, locus YKL160W, strain elf1, hits give low values",0.878 (active)
same,normalized growth,"S. cerevisiae deletion strains, locus YKL190W, strain CNB1, hits give low values",0.947
same,normalized growth,"S. cerevisiae deletion strains, locus YKR001C, strain vps1, hits give low values",0.683 (active)
same,normalized growth,"S. cerevisiae deletion strains, locus YKR026C, strain gcn3, hits give low values",0.916 (active)
same,normalized growth,"S. cerevisiae deletion strains, locus YKR091W, strain srl3, hits give low values",0.899 (active)
same,normalized growth,"S. cerevisiae deletion strains, locus YLL001W, strain dnm1, hits give low values",0.887 (active)
same,normalized growth,"S. cerevisiae deletion strains, locus YLL026W, hits give low values",0.922 (active)
same,normalized growth,"S. cerevisiae deletion strains, locus YLL041C, strain sdh2, hits give low values",0.926 (active)
same,normalized growth,"S. cerevisiae deletion strains, locus YLR027C, strain aat2, hits give low values",0.931
same,normalized growth,"S. cerevisiae deletion strains, locus YLR039C, strain RIC1, hits give low values",0.398 (active)
same,normalized growth,"S. cerevisiae deletion strains, locus YLR058C, strain SHM2, hits give low values",0.943
same,normalized growth,"S. cerevisiae deletion strains, locus YLR102C, strain apc9, hits give low values",0.923 (active)
same,normalized growth,"S. cerevisiae deletion strains, locus YLR113W, strain HOG1, hits give low values",0.865
same,normalized growth,"S. cerevisiae deletion strains, locus YLR221C, strain rsa3, hits give low values",0.886 (active)
same,normalized growth,"S. cerevisiae deletion strains, locus YLR258W, strain gsy2, hits give low values",0.914 (active)
same,normalized growth,"S. cerevisiae deletion strains, locus YLR262C, strain YPT6 (second series), hits give low values",0.455 (active)
same,normalized growth,"S. cerevisiae deletion strains, locus YLR262C, strain YPT6, hits give low values",0.415 (active)
same,normalized growth,"S. cerevisiae deletion strains, locus YLR268W, strain sec22, hits give low values",0.833 (active)
same,normalized growth,"S. cerevisiae deletion strains, locus YLR320W, strain mms22, hits give low values",0.732 (active)
same,normalized growth,"S. cerevisiae deletion strains, locus YLR330W, strain CHS5, hits give low values",0.816 (active)
same,normalized growth,"S. cerevisiae deletion strains, locus YLR342W, strain FKS1 (second series), hits give low values",0.77 (active)
same,normalized growth,"S. cerevisiae deletion strains, locus YLR342W, strain FKS1, hits give low values",0.9 (active)
same,normalized growth,"S. cerevisiae deletion strains, locus YLR357W, strain rsc2, hits give low values",0.951
same,normalized growth,"S. cerevisiae deletion strains, locus YLR370C, strain arc18, hits give low values",0.914
same,normalized growth,"S. cerevisiae deletion strains, locus YLR371W, strain rom2, hits give low values",0.912
same,normalized growth,"S. cerevisiae deletion strains, locus YLR384C, strain iki3, hits give low values",0.936
same,normalized growth,"S. cerevisiae deletion strains, locus YLR418C, strain cdc73, hits give low values",0.692 (active)
same,normalized growth,"S. cerevisiae deletion strains, locus YML016C, strain PPZ1, hits give low values",0.947
same,normalized growth,"S. cerevisiae deletion strains, locus YML032C, strain rad52, hits give low values",0.902 (active)
same,normalized growth,"S. cerevisiae deletion strains, locus YML120C, strain ndi1, hits give low values",0.897 (active)
same,normalized growth,"S. cerevisiae deletion strains, locus YML124C, strain tub3, hits give low values",0.902 (active)
same,normalized growth,"S. cerevisiae deletion strains, locus YMR058W, strain fet3, hits give low values",0.896 (active)
same,normalized growth,"S. cerevisiae deletion strains, locus YMR078C, strain ctf18, hits give low values",0.892 (active)
same,normalized growth,"S. cerevisiae deletion strains, locus YMR125W, strain sto1, hits give low values",0.826 (active)
same,normalized growth,"S. cerevisiae deletion strains, locus YMR129W, hits give low values",0.925
same,normalized growth,"S. cerevisiae deletion strains, locus YMR205C, strain PFK2, hits give low values",0.774 (active)
same,normalized growth,"S. cerevisiae deletion strains, locus YMR223W, strain ubp8, hits give low values",0.914
same,normalized growth,"S. cerevisiae deletion strains, locus YMR231W, strain pep5, hits give low values",0.934
same,normalized growth,"S. cerevisiae deletion strains, locus YMR307W, strain GAS1, hits give low values",0.9
same,normalized growth,"S. cerevisiae deletion strains, locus YNL067W, strain RPL9B, hits give low values",0.957
same,normalized growth,"S. cerevisiae deletion strains, locus YNL071W, strain lat1, hits give low values",0.614 (active)
same,normalized growth,"S. cerevisiae deletion strains, locus YNL128W, strain TEP1, hits give low values",1.01
same,normalized growth,"S. cerevisiae deletion strains, locus YNL153C, strain GIM3, hits give low values",0.822 (active)
same,normalized growth,"S. cerevisiae deletion strains, locus YNL183C, strain NPR1, hits give low values",0.925
same,normalized growth,"S. cerevisiae deletion strains, locus YNL209W, strain ssb2, hits give low values",0.958
same,normalized growth,"S. cerevisiae deletion strains, locus YNL233W, strain BNI4, hits give low values",0.882
same,normalized growth,"S. cerevisiae deletion strains, locus YNL248C, strain rpa49, hits give low values",0.948
same,normalized growth,"S. cerevisiae deletion strains, locus YNL250W, strain rad50, hits give low values",0.929
same,normalized growth,"S. cerevisiae deletion strains, locus YNL271C, strain bni1, hits give low values",0.932
same,normalized growth,"S. cerevisiae deletion strains, locus YNL298W, strain CLA4, hits give low values",0.922
same,normalized growth,"S. cerevisiae deletion strains, locus YNL307C, strain MCK1, hits give low values",0.797 (active)
same,normalized growth,"S. cerevisiae deletion strains, locus YNL322C, strain KRE1 (second series), hits give low values",0.907
same,normalized growth,"S. cerevisiae deletion strains, locus YNL322C, strain KRE1, hits give low values",0.94
same,normalized growth,"S. cerevisiae deletion strains, locus YNR049C, strain mso1, hits give low values",0.917 (active)
same,normalized growth,"S. cerevisiae deletion strains, locus YNR052C, strain pop2, hits give low values",0.899 (active)
same,normalized growth,"S. cerevisiae deletion strains, locus YOL012C, strain htz1",0.632
same,normalized growth,"S. cerevisiae deletion strains, locus YOL147C, strain pex11, hits give low values",0.914 (active)
same,normalized growth,"S. cerevisiae deletion strains, locus YOR001W, strain rrp6, hits give low values",0.945
same,normalized growth,"S. cerevisiae deletion strains, locus YOR061W, strain CKA2, hits give low values",0.948
same,normalized growth,"S. cerevisiae deletion strains, locus YOR069W, strain VPS5, hits give low values",0.962
same,normalized growth,"S. cerevisiae deletion strains, locus YOR070C, strain gyp1, hits give low values",0.908 (active)
same,normalized growth,"S. cerevisiae deletion strains, locus YOR080W, strain dia2, hits give low values",0.909 (active)
same,normalized growth,"S. cerevisiae deletion strains, locus YOR083W, strain WHI5, hits give low values",0.877 (active)
same,normalized growth,"S. cerevisiae deletion strains, locus YOR106W, strain vam3, hits give low values",0.908
same,normalized growth,"S. cerevisiae deletion strains, locus YOR136W, strain idh2, hits give low values",0.973
same,normalized growth,"S. cerevisiae deletion strains, locus YOR144C, strain elg1, hits give low values",0.907 (active)
same,normalized growth,"S. cerevisiae deletion strains, locus YOR184W, strain ser1, hits give low values",0.624 (active)
same,normalized growth,"S. cerevisiae deletion strains, locus YOR231W, strain MKK1, hits give low values",0.897
same,normalized growth,"S. cerevisiae deletion strains, locus YOR265W, strain rbl2, hits give low values",0.906 (active)
same,normalized growth,"S. cerevisiae deletion strains, locus YOR270C, strain vph1, hits give low values",0.639 (active)
same,normalized growth,"S. cerevisiae deletion strains, locus YOR290C, strain snf2, hits give low values",0.828 (active)
same,normalized growth,"S. cerevisiae deletion strains, locus YOR316C, strain cot1, hits give low values",0.912 (active)
same,normalized growth,"S. cerevisiae deletion strains, locus YPL051W, strain arl3, hits give low values",0.865 (active)
same,normalized growth,"S. cerevisiae deletion strains, locus YPL055C, strain LGE1, hits give low values",0.923
same,normalized growth,"S. cerevisiae deletion strains, locus YPL078C, strain atp4, hits give low values",0.863 (active)
same,normalized growth,"S. cerevisiae deletion strains, locus YPL106C, strain sse1, hits give low values",0.886
same,normalized growth,"S. cerevisiae deletion strains, locus YPL240C, strain hsp82, hits give low values",0.919 (active)
same,normalized growth,"S. cerevisiae deletion strains, locus YPL241C, strain CIN2, hits give low values",0.945
same,normalized growth,"S. cerevisiae deletion strains, locus YPL256C, strain CLN2, hits give low values",0.898
same,normalized growth,"S. cerevisiae deletion strains, locus YPR119W, strain clb2, hits give low values",0.914 (active)
same,normalized growth,"S. cerevisiae deletion strains, locus YPR141C, strain kar3, hits give low values",0.897 (active)
same,normalized growth,"S. cerevisiae deletion strains, locus YPR163C, strain tif3, hits give low values",0.866 (active)
same,normalized growth,"S. cerevisiae deletion strains, locus YPR167C, strain met16, hits give low values",0.887 (active)
same,normalized growth,"S. cerevisiae deletion strains, strain wtn01, hits give low values",0.854 (active)
same,normalized growth,"S. cerevisiae strains, strain wild type, hits give low values",0.93
